# From ChEMBL document CHEMBL1157539, “Thousands of chemical starting points for antimalarial lead identification” (Nature, 2010)
# How the values were obtained:
# Assay type in all cases: functional
# Plasmodium falciparum [1] = test: GSK_TCMDC: Inhibition of Plasmodium falciparum 3D7 in whole red blood cells, using parasite LDH activity as an index of growth. Test compounds present at 2uM
# Plasmodium falciparum [2] = test: GSK_TCMDC: Inhibition of Plasmodium falciparum Dd2 in whole red blood cells, using parasite LDH activity as an index of growth. Test compounds present at 2uM
# HepG2 = test: GSK_TCMDC: Percent inhibition of human HepG2 cell line. Test compounds present at 10uM.
SMILES,Inhibition (Plasmodium falciparum [1]) [%],Inhibition (Plasmodium falciparum [2]) [%],Inhibition (HepG2) [%]
CO/C(=C\C=C\c1cc2cc(Cl)c(Cl)cc2[nH]1)C(=O)NCCCN1CCN(c2cccc(O)c2)CC1,91,100,46
COCCNCc1cccc(-c2cccc(CNC3CCN(Cc4ccccc4)CC3)c2)c1.O=C(O)C(F)(F)F,100,99,28
CN(C)CCNC(=O)c1csc(Nc2ccc(Cl)c(Cl)c2)n1,100,100,4
CS(=O)(=O)CCNc1cc(N2CCc3ncnc(Nc4ccc(OCc5cccc(F)c5)c(Cl)c4)c3C2)ncn1,96,50,0
FC(F)(F)c1ccc2[nH]c(-c3ccc(-c4ccc(CNCc5cnn(-c6ccccc6)n5)cc4)cc3)nc2c1.O=C(O)C(F)(F)F,100,76,35
Cl.O=C(Nc1ccc(NC2=NCCN2)cc1)c1ccc(C(=O)Nc2ccc(NC3=NCCN3)cc2)cc1,91,86,15
O=C(Nc1cc(C(F)(F)F)cc(C(F)(F)F)c1)c1cc(Cl)ccc1O [IMD-0354],90,98,84
